Data as given in PubChem BioAssay AID624483 (NMMLSC, 2012).
The campaign covered roughly 360,000 compounds. About 11,000 (3.1%) were called active. Roughly 2% stayed inconclusive and do not appear here. Many of the other results were omitted from the sample, so actives are more common in it than they were. Values without a mark were called inactive. Rule as the data show it: active = fluorescence intensity above about 16000; inconclusive = no clear call, values can overlap the other calls; inactive = below that.

test: compound fluorescence in toxin protease inhibitor counterscreen, primary screen, artefact control for toxin protease inhibitor project, biochemical, multiplex microsphere, HTS (AID 624483); conditions: compound autofluorescence counterscreen, microsphere flow cytometry; hits give high values

SMILES	fluorescence intensity
Cn1c(=O)cc(OCC(=O)N2CCN(c3ccccc3F)CC2)c2ccccc21	2380
COc1ccc(C(=O)CSc2nnc(COc3ccccc3)n2Cc2ccco2)cc1	23900 (active)
CCOC(=O)c1c(C)[nH]c(C(=O)OCC(=O)N2CCCC2=O)c1C	6230
COc1ccc(OCC(=O)OCCN(C)C)cc1	2140
CCn1cc(C(=O)N2CC=C(c3ccccc3)CC2)c(=O)c2ccc(C)nc21	11100
COC(=O)C1(C(=O)OC)C/C=C\CN(S(=O)(=O)c2ccccc2[N+](=O)[O-])CCC1	5420
O=C(CN1CCSCC1)N/N=C/c1ccc(F)cc1	19800 (active)
Cc1cc(Br)cn2c(Cc3cccc(F)c3)c(-c3cccc(Br)c3)nc12	5680
Cc1ccc(-c2ccnc3nc(Sc4ncc(C(F)(F)F)cc4Cl)nn23)cc1	23100 (active)
Cc1c(C=O)c2ccccn2c1C(=O)c1ccncc1	20400 (active)
O=c1c2ccccc2[nH]c(=S)n1-c1cccc(Cl)c1	4010
CCCS(=O)(=O)NC(=O)C1(C)CCN(C(=O)c2sccc2C)C1 (stereo not given)	3570
O=C(Cc1ccc(Br)cc1)NCCN1CCOCC1	4390
O=C(COc1ccccc1F)Nc1nc(-c2ccccn2)cs1	3790
Cc1cc(/C=N/NC(N)=O)c(C)n1C1CCCCC1	5160
CC(OC(=O)CN1C(=O)C2CCCCC2C1=O)C(=O)Nc1ncc(Cl)cc1Cl (stereo not given)	23500 (active)
CCc1nc2ccc(C(=O)N3CCN(S(=O)(=O)CC)CC3)cn2c1N(C=O)CCC(C)C	3570
Cc1nnc2sc(-c3ccco3)nn12	20800 (active)
Cc1oc2c(c1C(=O)N1CCOCC1)C(=O)c1ccccc1C2=O	5580
O=c1[nH]c(CN2CCOCC2)nc2scc(-c3ccccc3)c12	4340
Cc1nc([N+](=O)[O-])cn1CC(=O)Nc1ccc(Cl)cc1	3080
CCOC1=C2[C@H]([C@H]3C(=O)N(c4ccccc4)C(=O)[C@H]3C1)[C@@H](c1ccccc1)N(S(=O)(=O)c1ccc(C)cc1)[C@H]2c1ccccc1	5740
CC(=O)c1cc2c(cc1NC(=O)CN1CCCCCC1)OCO2	3760
COc1cccc(CNC(=O)[C@@H]2CCCN2C(=O)[C@@H]2CCCN2C(=O)c2ccccc2)c1	6440
CCC(=O)N(CCc1ccccc1)Cc1cc2cc(C)ccc2[nH]c1=O	3090

SMILES	fluorescence intensity
CCOC(=O)c1cc(C)sc1NC(=O)C1CCC1	20200 (active)
O=C(CN1CCOCC1)Nc1c(-c2ccccc2)c2cc(Br)ccc2[nH]c1=O	21300 (active)
CCOC(=O)CSc1nnc(-c2ccco2)n1C	19700 (active)
O=C(NCc1ccc2c(c1)OCO2)c1ccc(Cl)s1	3620
CCOCCCN1C(=O)CN(C2CCCCC2)C(=O)C1c1ccc(OCC)c(OC)c1 (stereo not given)	15500
COc1ncnc2c1N=C1CC(C)(C)CC(N)=C1S2	10000
C=CCc1cccc2cc(C(=O)Nc3ccc(NC(C)=O)cc3)c(=O)oc12	4060
COc1ccc(N(CCC#N)S(=O)(=O)c2ccc(Cl)cc2)cc1	19700 (active)
Cc1ccc(COc2ccc(/C=N/NC(=O)CN3CCCCC3)cc2)cc1	3530
Cc1ccc(C(=O)O)c(NC=O)c1OCc1ccccc1	4160
O=C1c2ccccc2C(O)N1Cc1ccccc1 (stereo not given)	11200
O=C(O)C(=Cc1ccccc1[N+](=O)[O-])c1ccccc1	3020
COC(=O)c1ccc(CN2C(=O)C(Cc3ccccc3)ON=C2c2ncccc2C)o1 (stereo not given)	4970
CCCC1=Nc2cc(C(=O)NCc3ccco3)ccc2Sc2ccccc21	7310
CC1(C)Oc2ccc3ccc(=O)oc3c2/C(=C/NCCO)C1=O	2160
CCc1nc2ccc(C(=O)N3CCC(O)(Cc4ccccc4)CC3)cn2c1N(C)C(=O)Cc1ccccc1	3520
O=C(Nc1cccc2cccnc12)c1ccc2sc([C@H]3C[C@H](O)[C@@H](CO)O3)nc2c1	3070
CN(C)N1C(N)=C(C#N)C(c2ccc(Br)cc2)C2=C1CCCC2=O (stereo not given)	4350
O=C(NC(=O)N1CCOCC1)c1ccccc1	9020
OC(c1ccc(Cl)c(F)c1)c1ncc(-c2ccccc2Cl)[nH]1 (stereo not given)	3970
CCn1c(SCC(=O)NCC2CCCO2)nc2cc(S(=O)(=O)N3CCCCC3)ccc21 (stereo not given)	3450
CCNC(=O)C1(C)CCCN1C(=O)c1ccc(N(C)C)cc1 (stereo not given)	4040
CCCCCCCCOC1OC(CO)C(O)C(O)C1NC(C)=O (stereo not given)	4290
OC[C@@H]1CN(Cc2cccs2)C[C@H](n2cnc3c(NC4CCCC4)ncnc32)O1	4050
CCC(=O)Nc1nnc(S(=O)(=O)N(CC(C)C)c2ccccc2)s1	3230
